Data on 40 molecules can be found in PubChem BioAssay.

SMILES strings stand for the structures. A number with no mark means an inactive call. The rule behind the calls is not given here.

Usually remaining activity stands for the signal under treatment as a percentage of the control signal.

The test system of this assay is Aerobactin synthetase IucA (Klebsiella pneumoniae, hypervirulent). Put plainly: IucA enzyme inhibition, biochemical, LOPAC library, absorbance readout (AID 1346212).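 Note: 100% = no compound wells and 0% = no enzyme wells.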 The following applies: IucA enzyme assay, absorbance (OD) readout; stronger effect = lower value;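 tested at 8 µM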.
Consider `Cc1cc(Cn2cnc3c2C[C@@H](C(=O)O)N(C(=O)C(c2ccccc2)c2ccccc2)C3)ccc1N`, for which the remaining activity was 112%.

Take `CC(C)(C=O)Cc1cc(C(C)(C)C)c(O)c(C(C)(C)C)c1`: the remaining activity is 115%.

In the case of `Cc1cccc(C#Cc2ccccc2)n1`, the remaining activity is 123%.

Turning to `Nc1ccc(CCNc2ncnc3c2ncn3C2OC(CO)C(O)C2O)cc1` (stereo not given), the remaining activity is 124%.

For `CCOC(=O)C1=C(C)NC(C)=C(C(=O)OC)C1c1cccc(Cl)c1Cl` (stereo not given), the remaining activity is 99.8%.

For the molecule `Nc1nccc2c1ncn2[C@@H]1O[C@H](CO)[C@@H](O)[C@H]1O`, the remaining activity is 95.9%.

On to `C[C@]12CC[C@@H]3c4ccc(O)cc4C[C@@H](CCCCCCCCCS(=O)CCCC(F)(F)C(F)(F)F)[C@H]3[C@@H]1CC[C@@H]2O` (stereo not given in full), for which the remaining activity is 115%.

Turning to `C=C/C(C)=C/[C@@]1(C)SC(=O)C(C)=C1O`, the remaining activity is 123%.

As to `C[C@@H](NC(=O)/C(C#N)=C/c1ccc(O)c(O)c1)c1ccccc1`, the remaining activity is 97.8%.

Consider `Cn1cc(C(=O)OCC2CCN(CCNS(C)(=O)=O)CC2)c2ccccc21`, for which the remaining activity was 104%.

Regarding `O=C(O)c1ccccc1Nc1cccc(OCc2ccc3ccccc3n2)c1`, the remaining activity is 125%.

Take `CCN1CCC[C@H]1CNC(=O)c1cc(S(N)(=O)=O)ccc1OC`: the remaining activity was 122%.

Regarding `CN1CCC(=C2c3ccccc3C=Cc3ccccc32)CC1`, the remaining activity is 123%.

Regarding `C[N+](C)(C)CCOC(=O)CCC(=O)OCC[N+](C)(C)C`, the remaining activity is 123%.

Consider `NC(N)=NC(=O)Cc1c(Cl)cccc1Cl`, for which the remaining activity is 119%.

As to `NC(=O)C1=CN(C2OC(COP(=O)(O)OP(=O)(O)OC[C@H]3O[C@@H](n4cnc5c(N)ncnc54)C(OP(=O)(O)O)[C@H]3O)C(O)C2O)C=CC1` (stereo not given in full), the remaining activity was 112%.

In the case of `CN1CCN(c2nc3cc(C(F)(F)F)ccc3n3cccc23)CC1`, the remaining activity was 94.3%.

Consider `O=C(O)C1CCNCC1`, for which the remaining activity is 111%.

With `Cc1cccc(C)c1NC(=O)C[N+](C)(C)C`, the remaining activity is 116%.

Regarding `CCOC(=O)c1cnc2c(cnn2CC)c1NN=C(C)C`, the remaining activity is 124%.

For the molecule `COc1ccc(CCn2nnnc2C2(c3ccc(C)cc3)CC2)cc1`, the remaining activity was 115%.

Regarding `CC(=O)[C@]1(O)Cc2c(O)c3c(c(O)c2[C@@H](O[C@H]2C[C@H](N)[C@H](O)[C@H](C)O2)C1)C(=O)c1ccccc1C3=O`, the remaining activity was 125%.

For `CNCCC(Oc1ccccc1C)c1ccccc1` (stereo not given), the remaining activity was 102%.

On to `CCC(=O)N1CCN(C(=O)c2ccccc2)CC1`, for which the remaining activity was 122%.

Consider `CC(=O)O[C@]1(C(C)=O)CC[C@H]2[C@@H]3C=C(Cl)C4=CC(=O)[C@@H]5C[C@@H]5[C@]4(C)[C@H]3CC[C@@]21C`, for which the remaining activity was 95.7%.

As for `CCCn1c(=O)c2[nH]c(-c3ccc(OCC(=O)Nc4ccc(C#N)cc4)cc3)nc2n(CCC)c1=O`, the remaining activity is 109%.

In the case of `COc1cccc(NC(=O)/C=C/c2ccc(Cl)cc2)c1`, the remaining activity was 101%.

For `Cc1ccc(S(=O)(=O)N[C@@H](Cc2ccccc2)C(=O)CCl)cc1`, the remaining activity is 107%.

Take `CNC[C@H](O)c1ccc(O)c(O)c1`: the remaining activity is 94.5%.

Consider `COc1ccccc1N1CCN(CCN2C(=O)CC3(CCCC3)CC2=O)CC1`, for which the remaining activity is 117%.

With `Clc1nccc2c1ccc1ccccc12`, the remaining activity is 109%.

On to `Cn1cc(C2=C(c3ccc(Cl)cc3Cl)C(=O)NC2=O)c2ccccc21`, for which the remaining activity was 116%.

As for `C/C=C1\C(=O)C[C@H]2[C@@H]3CCC4=CC(=O)CC[C@]4(C)[C@H]3CC[C@]12C`, the remaining activity is 101%.

In the case of `Cc1nc2c([nH]1)c(=O)n(C)c(=O)n2Cc1ccco1`, the remaining activity is 99.1%.

For the molecule `C[C@]12C[C@H](O)[C@H]3[C@@H](CCC4=CC(=O)CC[C@@]43C)[C@@H]1CC[C@@H]2C(=O)CO`, the remaining activity was 110%.

For `C=CC[C@H](N)C(=O)O`, the remaining activity is 95.7%.

For `CC(=O)OCC(=O)[C@@]1(O)CC[C@H]2[C@@H]3CCC4=CC(=O)CC[C@]4(C)[C@H]3C(=O)C[C@@]21C`, the remaining activity was 102%.

Take `CN1CCc2cccc3c2[C@H]1Cc1ccc(O)c(O)c1-3`: the remaining activity was 107%.

`CN1CCc2cc(Cl)c(O)cc2[C@@H](c2ccccc2)C1`: the remaining activity is 102%.

As to `CCN1CCC[C@H]1CNC(=O)c1c(O)c(Cl)cc(Cl)c1OC`, the remaining activity is 98.9%.
